Results from ChEMBL document CHEMBL3433997, “St. Jude Leishmania screening dataset” (2016).

Target: Glucose transporter (Leishmania mexicana) (UniProt O61059)
Assay: ST_JUDE_LEISH: Cytotoxicity at 2uM final concentration against transgenic Leishmania Mexicana promastigotes LmGT2 that are glucose transport deficient and complemented with the L. Mexicana glucose transporter 2. Activity is measured by DNA content using SYBR green in vitro
Format: functional

Q: With Cc1nc(NCCc2c[nH]cn2)cc(NCc2ccccc2)n1 as the compound, how does the inhibition read?
A: 3.61%

Q: With Oc1ccc(Cl)cc1Nc1nc(C(F)(F)F)nc2ccccc12 as the compound, how does the inhibition read?
A: 2.23%

Q: COc1cc(Nc2nccc(NCC(O)c3ccc(C(F)(F)F)cc3)n2)cc(OC)c1OC (stereo not given) was tested. Which inhibition did it give?
A: 2.81%

Q: For O=C(Nc1cccc(F)c1)c1ccc(C(=O)NC2CCN(CC3CCCCC3)CC2)cc1, which inhibition is on record?
A: 1.84%

Q: Which inhibition does the source give for FC(F)(F)c1ccc2[nH]c(-c3cccc(-c4ccc(CNCC5CCCO5)cc4)c3)nc2c1 (stereo not given) here?
A: 6.46%

Q: O=C(Cc1cn(-c2ccccc2)nc1-c1ccc(Cl)cc1)Nc1nccs1 was tested. Which inhibition did it give?
A: 7.98%

Q: For COc1cc2nc(N3CCC(CNC(=O)c4ccc(-c5ccc(C(=O)N(C)C)cc5)cc4)CC3)nc(N)c2cc1OC, which inhibition is on record?
A: 1.75%

Q: CCc1cccc(-n2c(=O)c3cccnc3n2CC(=O)NCc2ccccc2Cl)c1 was tested. Which inhibition did it give?
A: 4.33%

Q: How did the inhibition turn out when Cc1[nH]c(C)c(-c2ccc(OCc3cc(F)cc(F)c3)nc2)c(=O)c1Cl was run?
A: 2.08%

Q: How did the inhibition turn out when COc1ccccc1CCC(C)(C)NC(=O)CC(CCc1ccccc1)Nc1ccc(C#N)c2ccccc12 (stereo not given) was run?
A: -3.34%

Q: With CN1CCN(c2ncnc3ccc(NC(=O)Nc4ccc(Cl)c(Cl)c4)cc23)CC1 as the compound, how does the inhibition read?
A: 5.24%

Q: With O=C(/C=C/c1ccc(Cl)c(Cl)c1)NCCCCN1CCCN(C(=O)Nc2ccc(Cl)c(Cl)c2)CC1 as the compound, how does the inhibition read?
A: -1.91%

Q: Which inhibition does the source give for O=C(NCc1ccccc1)Nc1cccc(-c2cccc(-c3nc4cc(C(F)(F)F)ccc4[nH]3)c2)c1 here?
A: 6.02%

Q: How did the inhibition turn out when COc1ccc(N2CCN(C(CNC(=O)C3CCCCC3)c3ccc4c(c3)OCO4)CC2)cc1 (stereo not given) was run?
A: 4.35%

Q: With CC(C)(C)OC(=O)NCCc1cccc(-c2c[nH]c3ncc(-c4cccc(NS(C)(=O)=O)c4)cc23)c1 as the compound, how does the inhibition read?
A: 7.65%
